For 90 compounds, inhibition results are on record in PubChem BioAssay AID1878 (Sanford-Burnham Center for Chemical Genomics, 2009).

About 200 (20%) of roughly 1,000 compounds were called active. The list is a sample of the results. Results with a measured potency or affinity are listed apart. Values without a mark were called inactive. Rule as the data show it: active = inhibition above about 55%; inactive = the rest.

The target of the experiment is Dual specificity protein phosphatase 3 (Homo sapiens) (UniProt P51452). Put plainly: VHR1 phosphatase inhibitors, biochemical (AID 1878). Conditions: recombinant VHR phosphatase, fluorogenic substrate; at 13.3 µM; active compounds read high.
Sequence of Dual specificity protein phosphatase 3 (Homo sapiens) (P51452 whole entry, looked up): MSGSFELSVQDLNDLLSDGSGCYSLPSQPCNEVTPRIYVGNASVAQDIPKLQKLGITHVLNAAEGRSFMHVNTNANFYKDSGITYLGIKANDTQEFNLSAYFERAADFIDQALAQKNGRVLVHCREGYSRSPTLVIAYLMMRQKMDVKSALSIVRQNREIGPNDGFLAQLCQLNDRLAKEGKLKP
One may read the inhibition as the change of the read-out against control, counted positive when it falls. For `CC(=O)Nc1cccc(C(=O)NC(C)c2ccc(-n3ccnc3)cc2)c1` (stereo not given), the inhibition is 1.8%. The figure for `COc1ccc(Cl)cc1NC(=O)C/C(C)=N/NC(=O)c1ccc(O)cc1` is -3.4%; for `Cc1ccc(NC(=O)C2CCN(S(=O)(=O)c3ccc4c(c3)NC(=O)CO4)CC2)cc1` it is -0.8%. The figure for `COc1ccc(NC(=O)CN2C(=O)/C(=C3\SC(=S)N(CCC(=O)O)C3=O)c3ccccc32)cc1` is 74.7% (active). The figure for `COc1ccc(OC)c(-c2csc(NC(=O)Cc3ccc(F)cc3)n2)c1` is 0.5%; for `CCOc1ccc2nc(N3CCCC(C(=O)NCCCN4C(C)CCCC4C)C3)sc2c1` (stereo not given) it is -12.1%.

For `COc1ccc(NC2CCCN(C(=O)CCN3CCOCC3)C2)cc1` (stereo not given), the inhibition is 2.8%. The value for `C=CCn1c(=O)c2c(nc3n2CCCN3Cc2ccccc2)n(C)c1=O` was -4%; that for `Cn1nc(C(=O)NCCCN2CCCCC2)c2c1-c1ccccc1S(=O)(=O)C2` was -6.6%; that for `Cc1[nH][nH]c(=O)c1C(c1cc(Br)ccc1O)c1c(C)[nH][nH]c1=O` was 3.3%. The value for `Cc1cc(C(=O)O)ccc1-c1ccc(/C=C2\SC(=O)N(CC(=O)Nc3ccc4c(c3)OCO4)C2=O)o1` was 96.8% (active). The value for `Oc1ccc(NCc2ccc(OCc3ccccc3)cc2)cc1` was -5.6%; that for `O=S(=O)(c1ccccc1)N1CCn2c(nc3ccccc32)C1` was -0.8%.

With `CCOCCCNC(=O)c1cn(C)c2ccc(S(=O)(=O)N3CCCCC3)cc2c1=O`, the inhibition is 12.7%. In the case of `CN(C(=O)c1ccc(COc2ccccc2Cl)o1)c1ccccc1`, the inhibition is 15%. For `CC1CC(C)CN(CCCNC(=O)C2CCCN(S(=O)(=O)N3CC(C)CC(C)C3)C2)C1` (stereo not given), the inhibition is 20.9%. Turning to `CC(C)c1nn2c(=O)cc(COc3cccc(NC(=O)c4ccco4)c3)nc2s1`, the inhibition was 10.3%. The figure for `CC1Sc2ccc(S(=O)(=O)CCC(=O)N(C)Cc3ccco3)cc2NC1=O` (stereo not given) is -2.5%. The value for `CCn1c(=O)n(CC)c2cc(N3CCCC3)c(NC(=O)c3ccccc3F)cc21` was -2.4%; that for `COc1ccc2c(C)nc(N/C(N)=N/S(=O)(=O)c3ccc(C)cc3)nc2c1` was 26.9%. The value for `CCCN1C2CCCC1CC(NC(=O)c1ccccc1OC)C2` (stereo not given) was -6.6%; that for `O=P(Cc1ccccc1)(c1ccccc1)c1ccccc1` was 6.2%.

Take `CN(C)c1ccc(NC(=O)CN2C3CCCC2CC(NC(=O)c2ccccc2)C3)cc1` (stereo not given): the inhibition was -12.8%. The value for `CC1CCN(CCCNC(=O)C2CCN(S(=O)(=O)N3CCC4(CC3)OCCO4)CC2)CC1` was 1.6%. The value for `CC(NC(=O)C(=O)N1CCCCC1)C(c1cccs1)N1CCN(C)CC1` (stereo not given) was -4.5%. For `NS(=O)(=O)c1ccc(NC(=O)c2cccc(N3C(=O)c4ccccc4C3=O)c2)cc1`, the inhibition is 93.1% (active).

Turning to `O=S(=O)(Nc1ccc(Cl)cc1)c1ccc(N2CCOCC2)c(NC(=S)NCCN2CCOCC2)c1`, the inhibition was 57.1% (active). The figure for `CCn1c(SCC(=O)Nc2ccc(-c3nc4ccc(C)cc4s3)cc2)nnc1-c1ccccc1` is 88.3% (active).

For the compound `O=C(CCN1C(=O)/C(=C\C=C\c2ccccc2)SC1=S)Nc1ccc(C(=O)O)cc1`, the inhibition was 98.7% (active). On to `c1cc(-c2nnc3sc(C4CCCCC4)nn23)ccn1`, for which the inhibition was -3.4%. Consider `Cc1nc2sccn2c(=O)c1S(=O)(=O)Nc1ccc(N2CCN(S(C)(=O)=O)CC2)cc1`, for which the inhibition is -12.5%. The value for `CN(C)CCN(Cc1ccccc1)C(=O)C1CCN(c2ncnc3c2nc2n3CCCCC2)CC1` was -3.7%; that for `Cc1ccc2oc(C(=O)N3CCN(C)C[C@@H]3C(C)C)c(C)c2c1` was -13.8%; that for `COC(=O)CCCC(=O)N1CCC(n2nccc2NC(=O)CCOc2ccccc2)CC1` was 7.4%. The value for `Cc1cc(O)c(C=Nc2ccc(N3CCOCC3)cc2)c(C)c1Cl` was 0.1%; that for `O=C(Nc1ccc(-n2nncc2-c2ccco2)cc1)c1cc2ccccc2oc1=O` was 96.1% (active). The value for `O=C(NCCCN1CCCCC1)c1ccc(CS(=O)c2ccc(Cl)cc2)o1` (stereo not given) was -3.5%; that for `Cn1cnc(S(=O)(=O)N2CCN(c3ccc(F)cc3)CC2)c1` was -8%; that for `CCc1nnc(NC(=O)CCNC(=O)c2ccco2)s1` was -5.4%.

Take `CCOCCCNC(=O)C1CC(=O)N(CCc2ccccc2)C1` (stereo not given): the inhibition was 15%. The figure for `COc1ccc(/C=C/C(=O)NC(=S)Nc2cc([N+](=O)[O-])ccc2O)cc1OC` is 95.7% (active); for `COc1cccc(NC(=O)CCc2nc(-c3cccs3)no2)c1` it is 11.2%. The value for `CCCC(=O)Nc1ccc(S(=O)(=O)N2CCOCC2)cc1` was -5.6%. The value for `CCOC(=O)c1sc2ncnc(Nc3cccc(C(=O)O)c3)c2c1C` was -6.2%; that for `Cc1ccc(NC(=O)NN2CCN(C)CC2)cc1C` was -0.5%.

In the case of `CN(CC1CCCN(CCc2ccc(F)cc2)C1)C(=O)CCC(N)=O` (stereo not given), the inhibition is -4.8%. As for `Cc1ccc(NC(=O)CN2C(=O)S/C(=C\c3ccc(-c4cccc(C(=O)O)c4C)o3)C2=O)cc1`, the inhibition was 97.5% (active).

As to `CCOC(=O)C1=C(N)Oc2ccc3ccccc3c2C1c1ccc(O)c(OC)c1` (stereo not given), the inhibition is -1.4%.

Take `C[C@]1(CO)CCC[C@@]2(C)C1CC[C@@H](CO)[C@@H]2CCc1ccoc1` (stereo not given in full): the inhibition was -0.3%. Take `NS(=O)(=O)c1ccc(NC(=S)NC2CCCCCC2)cc1`: the inhibition was 56.7% (active).

As to `COc1ccc2c(c1)c(=O)oc1c(C)c(OCc3cc(C(=O)O)oc3C)ccc12`, the inhibition is 40.3%. The figure for `CCCCn1c(N)c(N(CCOC)C(=O)c2cc(S(=O)(=O)N3CCCCC3)ccc2Cl)c(=O)[nH]c1=O` is -7.9%; for `O=C(NC1CCCCC1)c1cc(-c2ccccc2Cl)on1` it is 3.4%. As to `Cc1ccc(NC(=O)NCCN2CCCCC2)cc1C`, the inhibition was -2%. The figure for `Cc1ccc(NC(=O)COC(=O)c2nn(C)cc2Cl)cc1` is -0.7%. The figure for `COc1ccc(/C=N\NC(=O)c2cc(O)c(O)c(O)c2)cc1CN1CCN(c2ccc(F)cc2)CC1` is -34.7%; for `O=C(NCc1ccccc1Cl)C1CCC(CNc2nc(=S)[nH]c3ccccc23)CC1` (stereo not given) it is -7%; for `O=C(NC(=S)Nc1ccc(CN2CCCCC2)cc1)c1cccc(OCc2ccccc2)c1` it is -29.4%. Take `COc1ccccc1-c1nc2c3ccccc3nc(=S)n2[nH]1`: the inhibition was 7.9%. The figure for `CCCCN(CCCNC(=O)c1ccc(CS(=O)(=O)c2c(Cl)cccc2Cl)o1)Cc1ccccc1` is -4.4%; for `CCN(CC)c1ccc(NC(=O)c2c(C)noc2C)cc1` it is -3.1%; for `Cc1cc(C)c(S(=O)(=O)NCC2CCC(C(=O)NCCCN3CCC(C)CC3)CC2)c(C)c1` (stereo not given) it is -3.9%. The value for `COc1ccc(CN2CCNC(=O)C2CC(=O)NCC2CCOCC2)c(C)c1C` (stereo not given) was 15.1%. The value for `O=C(CN1C(=O)S/C(=C\c2ccc(-c3cc(C(=O)O)ccc3Cl)o2)C1=O)Nc1ccc2c(c1)OCO2` was 91.9% (active); that for `COc1c(C(=O)Nc2ccc3[nH]c(=O)[nH]c3c2)cc2ccccc2c1Br` was 13.6%. For the compound `O=C(COc1ccccc1)Nc1ccncc1Cl`, the inhibition is 8.7%. The figure for `Cc1ccc2nc(N3CCN(C)CC3)c(C=O)c(=O)n2c1` is 2.4%; for `COc1ccc(C(CC(=O)Nc2ncccc2C)N2Cc3ccccc3C2=O)cc1` (stereo not given) it is -9.5%; for `CC(C)c1ccc(NC(=O)N2CCN(S(=O)(=O)c3ccccc3)CC2)cc1` it is 0%. The figure for `Cc1c(NC(=O)c2ccc(Cl)c(S(=O)(=O)N3CCCCC3)c2)c(=O)n(-c2ccccc2)n1C` is -10.6%. The figure for `Cc1ccc(NC(=O)C2CCN(C(=O)c3ccco3)CC2)cc1` is -5.8%; for `O=C(CCC(=O)c1ccc(F)cc1)NCc1ccccc1C(F)(F)F` it is 2.4%; for `O=C(/C=C/c1c(Cl)nc2ccccn12)N1CCN(c2ccc(F)cc2)CC1` it is 26.8%. Consider `CCc1ccc2nc(NC(=O)c3ccc4c(=O)[nH]c(CN5CCOCC5)nc4c3)sc2c1`, for which the inhibition is 66.5% (active).

With `O=C(CC12CC3CC(CC(C3)C1)C2)NCc1ccc(F)cc1`, the inhibition was -9.3%. As to `CC1CCCC(C)N1/N=C/c1ccc(O)c(O)c1` (stereo not given), the inhibition was 2.9%. The value for `C/C(=N\NC(=O)c1c(C)nc2ccccn12)c1ccccc1F` was -12.4%; that for `O=C(NC1=NN(c2ccccc2)CC1)Nc1ccccc1F` was -3.5%; that for `O=C(CCCC(=O)N(CC(=O)NC1CCCC1)c1cccc(F)c1)Nc1ccccn1` was -10.4%. The figure for `CCOc1ccccc1CN1CCC(n2nccc2NC(=O)C2CCCC2)CC1` is -19.2%. The value for `O=C(NCc1ccc(F)cc1)C1CCN(S(=O)(=O)c2cccc3nonc23)CC1` was 4.8%. Take `CC(=O)NCCC(=O)N(C)CC1CCN(CCc2cccc(C(F)(F)F)c2)CC1`: the inhibition was -21.4%. The value for `COc1cccc(C2NC(=O)CCC2[N+](=O)[O-])c1OC` (stereo not given) was 3.9%; that for `COc1cc(CNc2ccc(N3CCOCC3)cc2)ccc1OCC(=O)NC(C)(C)C` was 2.1%. The value for `CC1CC(C)CN(CCCNC(=O)Cn2cccc2C(=O)c2ccccc2)C1` (stereo not given) was -12.8%. The figure for `CN(C)CCCNC(=S)N(CCCN(C)C)Cc1cc2cc3c(cc2[nH]c1=O)OCO3` is -11.5%; for `CC(C)=C(NC(=O)c1ccccc1)C(=O)NCCc1nc2ccccc2[nH]1` it is 26.9%. Take `COc1ccc(C(=O)OC2CC[C@@]3(C)C4CCC5[C@]6(O)CC(O)[C@@]7(O)C(CN8CC(C)CCC8[C@@]7(C)O)[C@]6(O)C[C@@]53O[C@]24O)cc1OC` (stereo not given in full): the inhibition was -10.1%. The value for `CCc1ccccc1NC(=O)C1CCCN1S(=O)(=O)c1ccc(-c2ccc(=O)[nH]n2)s1` (stereo not given) was -1.8%. For the compound `CCOc1cc(C2Nc3ccccc3NC3=C2C(=O)CC(C)(C)C3)ccc1OC(C)=O` (stereo not given), the inhibition was -4.7%.
